Among the data in PubChem BioAssay (Tox21) are Potency and outcome values, retold here.

Molecules are shown by their SMILES. Several values for one entry are separate records, joined by “and”; a condition that tells them apart may be missing. Equal values may be shown once. Inconclusive results are not listed. Where a structure was tested more than once in an assay, its records may differ in their call. Activity calls are given as the source filed them. Unless noted, calls come from the whole dose curve; as a rule, active = well fitted curve in the direction sought with a large enough effect in the repeat runs; inconclusive = weak or mixed curves; inactive = no such curve, though single readings can be large; an effect the other way counts as inactive or inconclusive.

For experiment [1], the target named is Retinoic acid receptor RXR-alpha (Homo sapiens) (UniProt P19793). The experiment can be described thus: qHTS assay to identify small molecule agonists of the RXR signaling pathway (AID 1159527; calls by dose curve; note: nearly all actives have a fitted effect of over 35% in size; note: potency is the fitted concentration of half-maximal effect). In short, it runs like this: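 16 hr incubation of compound-treated RXR-alpha-UAS-bla HEK 293T cells (2% charcoal-stripped FBS, 37 C) preceded a 2 hr room-temperature LiveBLAzer FRET substrate step and blue/green fluorescence measurement.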

A short description of experiment [2]: qHTS assay to identify small molecule agonists of the RXR signaling pathway - cell viability counter screen (AID 1159529).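 Note: HEK 293T cells carrying an RXR-alpha UAS beta-lactamase reporter; series mostly up to about 77 µM; nearly all actives have a fitted effect of over 50% in size.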 The method in brief:
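In this parallel viability measure, GeneBLAzer RXR-alpha HEK 293T cells (2% charcoal-stripped FBS) were given a 5 hr preincubation, treated with compounds 16 hr at 37 C, and read by CellTiter-Glo luminescence.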
(In qHTS, concentration-response curves come from the screen itself.)

The nature of experiment [3]: qHTS assay to identify small molecule antagonists of the retinoid acid receptor (RAR) signaling pathway - cell viability counter screen (AID 1159551). Note: nearly all actives have a fitted effect of over 35% in size. In short, it runs like this: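 In this counter screen, the RARE-luciferase line C3RL4 was exposed for 6 h at 37 C and 5% CO2 to compounds with retinol at 1 uM final. Cellular ATP, read by luminescence, served as the viability measure.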

Experiment [4] can be described thus: qHTS assay to identify small molecule antagonists of the estrogen related receptor (ERR) signaling pathway from Tox21 library - cell viability counter screen (AID 1224834). Note: nearly all actives have a fitted effect of over 30% in size. Note: potency is the fitted concentration of half-maximal effect. In short, it runs like this:
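Counter screen run in ERR cells (2,000 cells/well): cells pre-incubated 6 h, then treated with compounds for 17.5 h at 37 C. Fluorescence was read 30 min after CellTiter-Fluor addition.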

Experiment [5] deals with Luciferin 4-monooxygenase (Photinus pyralis) (UniProt P08659). Put plainly: qHTS assay to identify small molecule inhibitors of firefly luciferase (AID 1224835). Note: nearly all actives have a fitted effect of over 25% in size. Note: potency is the fitted concentration of half-maximal effect. In short, it runs like this: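 Inhibition of purified Photinus luciferase is measured by luminescence. Substrate levels (D-luciferin, ATP) sit at their KM values. Each compound is tested in a concentration series.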

Experiment [6] is described as follows: qHTS assay to identify small molecule agonists of the constitutive androstane receptor (CAR) signaling pathway - cell viability counter screen (AID 1224836). Note: nearly all actives have a fitted effect of over 45% in size. Note: potency is the fitted concentration of half-maximal effect. The method in brief: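 Using CellTiter-Fluor, viability of HepG2 cells harbouring hCAR and CYP2B6-2.2kb was measured following 23 h incubation with a 15-concentration compound series plus PK11195 (0.75 uM final).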

The nature of experiment [7]: qHTS assay to identify small molecule antagonists of the constitutive androstane receptor (CAR) signaling pathway - cell viability counter screen (AID 1224837). Note: nearly all actives have a fitted effect of over 45% in size. Note: potency is the fitted concentration of half-maximal effect. In short, it runs like this: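 CITCO at 50 nM final was added alongside compounds (15 concentrations) to double-stable hCAR/CYP2B6-2.2kb HepG2 cells. Following 23 hr at 37 C, cell viability was quantified by CellTiter-Fluor fluorescence intensity.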

The target of experiment [8] is Nuclear receptor subfamily 1 group I member 3 (Homo sapiens) (UniProt Q14994). Put plainly: qHTS assay to identify small molecule antagonists of the constitutive androstane receptor (CAR) signaling pathway (AID 1224838). Note: nearly all actives have a fitted effect of over 40% in size. The method in brief: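 Inhibition of CITCO-driven (50 nM final) CYP2B6 reporter expression is measured in HepG2 cells stably carrying hCAR. Fifteen compound concentrations are applied for 24 h at 37 C, followed by luciferase luminescence.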

Experiment [9] has the same target. The experiment can be described thus: qHTS assay to identify small molecule agonists of the constitutive androstane receptor (CAR) signaling pathway (AID 1224839). Note: series mostly up to about 92 µM; nearly all actives have a fitted effect of over 15% in size. In short, it runs like this:
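Double-stable HepG2 cells (hCAR, CYP2B6-2.2kb) seeded 4 h before compound addition. Exposure 24 h with 0.75 uM PK11195 final. Luciferase detected by ONE-Glo.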

A short description of experiment [10]: qHTS assay to identify small molecule antagonists of the estrogen related receptor signaling pathway with the pleiotropic PPARgamma coactivator (PGC) from Tox21 10K library (AID 1224841; call rule not given here; note: series mostly up to about 92 µM; actives are mostly falling curves and most rising ones were filed inactive; nearly all actives have a fitted effect of over 50% in size). The method in brief: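 One-Glo luminescence, measured after half an hour at room temperature, quantified reporter output of PGC/ERR cells. These had been plated at 2,000 per well, incubated 6 h, dosed with compounds in DMSO, then kept 18 h at 37 C.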

A short description of experiment [11]: qHTS assay to identify small molecule agonists of the estrogen related receptor signaling pathway with the pleiotropic PPARgamma coactivator (PGC) from Tox21 10K library (AID 1224842). Note: nearly all actives have a fitted effect of over 15% in size. In short, it runs like this:
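Luminescence from One-Glo (30 min, room temperature) measured after PGC/ERR cells had 18 h at 37 C with pinned compound (23 nL in DMSO). Cells had been seeded at 2,000 per well and pre-incubated 6 h.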

The target of experiment [12] is Thyrotropin receptor (Homo sapiens) (UniProt P16473). The experiment can be described thus: qHTS assay to identify small molecule agonists of the thyroid stimulating hormone receptor (TSHR) signaling pathway (AID 1224843; calls by dose curve; note: nearly all actives have a fitted effect of over 45% in size). In short, it runs like this: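 Agonist activity read as cAMP rise via d2/cryptate HTRF competition, 1 h room-temperature detection, in HEK293 cells expressing TSHR. Fifteen-point titrations, each run in triplicate, with a 30 min room-temperature incubation beforehand.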

The nature of experiment [13]: qHTS assay to identify small molecule agonists of the hypoxia (HIF-1) signaling pathway - cell viability counter screen (AID 1224844; calls by dose curve; note: nearly all actives have a fitted effect of over 50% in size). The method in brief: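 In this counter screen, HRE-bla ME-180 cell viability after 17 hrs of compound exposure at 37C was read by CellTiter-Glo luminescence, multiplexed with the beta-lactamase reporter measurement.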
Experiment [14] can be described thus: qHTS assay to identify small molecule agonists of the hypoxia (HIF-1) signaling pathway (AID 1224846; active = well fitted activation curve with a large enough effect in the signal ratio in the repeat runs, not every such curve was filed as active; the % refers to the signal ratio). In short, it runs like this:
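ME-180 HRE-bla reporter cells; compounds in DMSO, 17 h at 37C; read-out beta-lactamase via CCF4-AM FRET.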

A short description of experiment [15]: qHTS assay to identify small molecule antagonists of the estrogen related receptor signaling pathway with the pleiotropic PPARgamma coactivator (PGC) from Tox21 10K library - cell viability counter screen (AID 1224840; active = well fitted cell-killing curve with a large enough effect in the repeat runs, not every such curve was filed as active; note: nearly all actives have a fitted effect of over 40% in size). In short, it runs like this:
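Readout: fluorescence intensity from CellTiter-Fluor after 30 min at 37 C/5% CO2. Preceded by 17.5 h treatment of PGC/ERR cells with DMSO-dissolved compounds, added 6 h post-seeding.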

Experiment [16] is described as follows: qHTS assay to identify small molecule agonists of H2AX (AID 1224845; active = well fitted activation curve with a large enough effect in the signal ratio in the repeat runs, not every such curve was filed as active; the % refers to the signal ratio). The method in brief: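 Phospho-H2AX Ser139 measured by HTRF (ex 320 nm; em 665 and 620 nm) after 24 hr antibody incubation. Compounds, 15 concentrations, 0.76% DMSO, were applied to CHO-K1 cells for 3hr at 37C before lysis.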
A short description of experiment [17]: qHTS assay to identify small molecule agonists of the retinoic acid receptor (RAR) signaling pathway (AID 1159553). The method in brief:
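In this cell-based screen, 1,000 C3RL4 cells per well were cultured overnight, dosed with test chemicals in DMSO for 6 hr, and assessed for RARE luciferase luminescence.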

Chain of Nuclear receptor subfamily 1 group I member 3 (Homo sapiens) (Q14994 whole entry, looked up): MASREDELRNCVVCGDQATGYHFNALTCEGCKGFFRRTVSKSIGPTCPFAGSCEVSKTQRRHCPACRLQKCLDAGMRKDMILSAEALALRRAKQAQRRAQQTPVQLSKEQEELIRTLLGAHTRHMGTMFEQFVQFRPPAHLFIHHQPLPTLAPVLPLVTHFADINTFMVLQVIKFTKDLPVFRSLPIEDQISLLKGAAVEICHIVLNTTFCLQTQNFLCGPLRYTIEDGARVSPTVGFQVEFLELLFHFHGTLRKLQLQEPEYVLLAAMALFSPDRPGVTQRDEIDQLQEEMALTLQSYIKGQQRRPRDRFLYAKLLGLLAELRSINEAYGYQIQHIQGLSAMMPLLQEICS
Chain of Retinoic acid receptor RXR-alpha (Homo sapiens) (P19793 whole entry, looked up): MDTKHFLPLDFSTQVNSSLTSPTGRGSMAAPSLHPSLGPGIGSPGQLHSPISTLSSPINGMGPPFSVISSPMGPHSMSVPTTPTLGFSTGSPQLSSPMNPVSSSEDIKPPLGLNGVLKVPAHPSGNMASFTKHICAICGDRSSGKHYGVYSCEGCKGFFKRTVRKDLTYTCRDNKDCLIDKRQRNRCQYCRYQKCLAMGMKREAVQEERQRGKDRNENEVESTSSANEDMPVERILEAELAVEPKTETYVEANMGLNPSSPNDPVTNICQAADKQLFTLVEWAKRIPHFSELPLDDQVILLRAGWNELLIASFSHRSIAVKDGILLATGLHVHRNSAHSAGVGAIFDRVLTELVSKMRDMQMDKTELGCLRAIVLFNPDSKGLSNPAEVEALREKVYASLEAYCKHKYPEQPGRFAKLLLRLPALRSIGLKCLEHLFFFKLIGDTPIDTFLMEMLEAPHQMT
Chain of Thyrotropin receptor (Homo sapiens) (P16473 whole entry, looked up): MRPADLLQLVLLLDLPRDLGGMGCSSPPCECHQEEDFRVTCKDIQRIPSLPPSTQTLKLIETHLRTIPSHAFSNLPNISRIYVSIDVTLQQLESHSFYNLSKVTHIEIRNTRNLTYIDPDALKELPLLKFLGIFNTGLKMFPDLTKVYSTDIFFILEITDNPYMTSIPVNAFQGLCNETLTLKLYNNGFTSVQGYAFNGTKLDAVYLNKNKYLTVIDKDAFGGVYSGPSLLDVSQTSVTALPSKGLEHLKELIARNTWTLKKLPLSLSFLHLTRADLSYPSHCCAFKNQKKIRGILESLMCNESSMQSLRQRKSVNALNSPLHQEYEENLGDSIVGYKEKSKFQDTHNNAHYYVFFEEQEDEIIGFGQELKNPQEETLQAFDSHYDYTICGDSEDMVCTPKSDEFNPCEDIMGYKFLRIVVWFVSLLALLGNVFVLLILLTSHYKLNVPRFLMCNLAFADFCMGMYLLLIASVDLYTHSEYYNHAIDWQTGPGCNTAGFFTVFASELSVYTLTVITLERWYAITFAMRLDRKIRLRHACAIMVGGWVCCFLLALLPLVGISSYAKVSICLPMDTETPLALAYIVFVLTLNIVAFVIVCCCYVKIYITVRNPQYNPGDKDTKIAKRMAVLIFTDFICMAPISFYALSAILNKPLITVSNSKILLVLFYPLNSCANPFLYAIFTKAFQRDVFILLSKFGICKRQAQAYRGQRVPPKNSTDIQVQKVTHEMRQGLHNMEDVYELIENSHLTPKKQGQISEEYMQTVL
Chain of Luciferin 4-monooxygenase (Photinus pyralis) (P08659 whole entry, looked up): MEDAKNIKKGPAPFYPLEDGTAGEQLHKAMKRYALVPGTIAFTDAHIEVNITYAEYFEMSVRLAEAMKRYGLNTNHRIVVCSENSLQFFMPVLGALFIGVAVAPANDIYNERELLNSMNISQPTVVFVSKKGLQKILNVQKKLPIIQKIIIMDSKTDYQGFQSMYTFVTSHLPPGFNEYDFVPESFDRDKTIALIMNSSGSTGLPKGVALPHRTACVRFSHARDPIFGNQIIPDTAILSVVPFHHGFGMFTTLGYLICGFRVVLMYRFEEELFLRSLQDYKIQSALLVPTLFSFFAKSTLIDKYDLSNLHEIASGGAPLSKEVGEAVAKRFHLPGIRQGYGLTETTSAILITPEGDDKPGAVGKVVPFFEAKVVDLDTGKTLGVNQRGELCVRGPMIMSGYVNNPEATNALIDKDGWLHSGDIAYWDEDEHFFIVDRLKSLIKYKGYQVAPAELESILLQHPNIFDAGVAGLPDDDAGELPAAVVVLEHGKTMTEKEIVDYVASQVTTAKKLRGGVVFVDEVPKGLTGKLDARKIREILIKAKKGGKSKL

Consider `Nc1cc([N+](=O)[O-])ccc1O`, for which the Potency entry is “inactive and 9.72 µM (active)” in [1]; 48.6 µM (active) and 30.5 µM (active) in experiment [4]; 48.6 µM (active) in [6]; 30.6 µM (active) in experiment [7]. For the same molecule, the Potency entry in experiment [2], in experiment [5], in experiment [8], in experiment [9], in experiment [10] and in experiment [12] was “inactive” in each case. Besides, the Potency result in experiment [13] was “inactive”. In addition, the molecule was classed as inactive in experiment [3], in [11] and in experiment [14].

Regarding `CC1CCC2CC1C2(C)C` (stereo unspecified), the Potency entry in experiment [1], in [2], in [4], in [5], in [6] and in experiment [7] was “inactive” in each case. For the same molecule, the Potency result in [8], in experiment [9], in experiment [15], in experiment [12], in experiment [13] and in experiment [16] was “inactive” each time. The call in experiment [3] and in experiment [14] was inactive.

As for `CCCCN(CCCC)CCCC`, the Potency entry in experiment [1], in experiment [2], in experiment [4], in experiment [5], in [6] and in [7] was “inactive” in each case. Besides, the Potency result in experiment [8], in experiment [9], in experiment [15], in experiment [12], in experiment [13] and in experiment [16] was “inactive” throughout. Besides, the result in experiment [3] and in experiment [14] was inactive.

As to `CC(=O)c1ccccc1`, the Potency result in experiment [1], in experiment [2], in experiment [4], in [5], in [6] and in [7] was “inactive” each time. Besides, the Potency entry in experiment [8], in experiment [9], in experiment [15], in [12], in experiment [13] and in experiment [16] was “inactive” throughout. The outcome in experiment [3] and in [14] was inactive.

As to `CCCCCCOCCO`, the Potency result in experiment [1], in experiment [2], in [17], in experiment [4], in experiment [5] and in experiment [6] was “inactive” in each case. Moreover, the Potency entry in [7], in experiment [8], in experiment [9], in experiment [15], in experiment [13] and in experiment [16] was “inactive” in each case. Further, the result in experiment [3] and in [14] was inactive.

For the molecule `Cc1cccnc1`, the Potency entry in experiment [1], in experiment [2], in experiment [4], in [5], in [6] and in experiment [7] was “inactive” in each case. Also, the Potency result in experiment [8], in [9], in experiment [15], in experiment [10], in experiment [12] and in [13] was “inactive” in each case. Moreover, the Potency result in experiment [16] is “inactive”. In addition, the outcome in experiment [3], in [11] and in [14] was inactive.

For the molecule `Cc1ccc(S(N)(=O)=O)cc1`, the Potency entry in [1], in experiment [2], in [17], in experiment [4], in experiment [5] and in experiment [6] was “inactive” each time. In addition, the Potency entry in [7], in experiment [15], in experiment [12], in experiment [13] and in experiment [16] was “inactive” each time. In addition, the outcome in experiment [3] and in experiment [14] was inactive.

Turning to `c1ccc(OCCOc2ccccc2)cc1`, the Potency result in experiment [1], in experiment [2], in experiment [4], in [6], in experiment [7] and in [8] was “inactive” each time. In addition, the Potency result in experiment [15], in experiment [12], in experiment [13] and in experiment [16] was “inactive” each time. In addition, the result in [3] and in experiment [14] was inactive. Besides, the Potency in experiment [5] was 28.2 µM (active) and 35.6 µM (active).

Take `O=C(O)c1ccc(C(=O)O)cc1`: the Potency entry in experiment [1], in experiment [2], in experiment [4], in experiment [5], in [6] and in experiment [7] was “inactive” throughout. Also, the Potency entry in experiment [8], in experiment [9], in experiment [15], in experiment [12], in experiment [13] and in experiment [16] was “inactive” throughout. Besides, the molecule was called inactive in experiment [3] and in experiment [14].
